# Measurements taken from PubChem BioAssay AID504401 (The Scripps Research Institute Molecular Screening Center, 2011).
# Values without a mark were called inactive. No rule for the calls is given here.
# Test system: Potassium Channel KATP
# Test: CYP450 and receptor off-target profile – biochemical, Ricerca HitProfilingScreen, selectivity assay for GPR7 antagonist project, late-stage follow-up (AID 504401)
# Conditions: Ricerca radioligand binding and CYP450 panel, at 10 µM, hits give high values
smiles,measurement,value
COc1ccc(Oc2c(Cl)cnn(-c3cc(C)cc(C)c3)c2=O)cc1,inhibition,11%
